LAP4-GFP MLPCN = yeast TOR pathway LAP4-GFP modulation | AID 2023 | GFP response vs DMSO, % at 10 µM | S. cerevisiae LAP4-GFP multiplex, flow cytometry GFP, 3 h; median GFP as percent of DMSO wells | 320,000 tested, 0.34% active;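 active = GFP response vs DMSO above a set limit, about the screen mean plus 3 SD, cut at about 150% in these data; inconclusive = under 70 cell events counted for the yeast strain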
CIT2 TOR yeast = yeast TOR pathway CIT2-GFP modulation. S. cerevisiae CIT2-GFP strain, flow cytometry, 3 h; 100 means same as DMSO wells. GFP response vs DMSO, % at 10 µM. 320,000 tested, 0.065% active;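 active = GFP response relative to DMSO above a set limit, near the screen mean plus 3 SD, cut at about 150% in these data; inconclusive = Fewer than 70 cells measured for a yeast strain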;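 also: ratio of well median GFP fluorescence to mean of DMSO wells on the plate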
MEP2 TOR yeast = modulators of TOR pathway MEP2-GFP in S. cerevisiae. GFP response vs DMSO, % at 10 µM. 330,000 tested, 0.51% active. AID 2016. S. cerevisiae MEP2-GFP strain, flow cytometry GFP, 3 h; 100% = DMSO control level;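 active = GFP response versus DMSO above a set limit, roughly screen mean plus 3 SD, cut at about 180% in these data; inconclusive = fewer than 70 cells counted for a yeast strain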;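 also: median GFP fluorescence of the barcode-gated MEP2-GFP cells per well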
VLA-4 inh = inhibition in a human VLA-4 binding assay. 330,000 tested, 0.2% active. VLA-4 expressing cells, ligand binding flow cytometry. AID 2557. inhibition, % (about 7 µM as worked out from the volumes in the protocol); in the data active = inhibition above about 50%
Target sequence (P13612 whole entry, looked up): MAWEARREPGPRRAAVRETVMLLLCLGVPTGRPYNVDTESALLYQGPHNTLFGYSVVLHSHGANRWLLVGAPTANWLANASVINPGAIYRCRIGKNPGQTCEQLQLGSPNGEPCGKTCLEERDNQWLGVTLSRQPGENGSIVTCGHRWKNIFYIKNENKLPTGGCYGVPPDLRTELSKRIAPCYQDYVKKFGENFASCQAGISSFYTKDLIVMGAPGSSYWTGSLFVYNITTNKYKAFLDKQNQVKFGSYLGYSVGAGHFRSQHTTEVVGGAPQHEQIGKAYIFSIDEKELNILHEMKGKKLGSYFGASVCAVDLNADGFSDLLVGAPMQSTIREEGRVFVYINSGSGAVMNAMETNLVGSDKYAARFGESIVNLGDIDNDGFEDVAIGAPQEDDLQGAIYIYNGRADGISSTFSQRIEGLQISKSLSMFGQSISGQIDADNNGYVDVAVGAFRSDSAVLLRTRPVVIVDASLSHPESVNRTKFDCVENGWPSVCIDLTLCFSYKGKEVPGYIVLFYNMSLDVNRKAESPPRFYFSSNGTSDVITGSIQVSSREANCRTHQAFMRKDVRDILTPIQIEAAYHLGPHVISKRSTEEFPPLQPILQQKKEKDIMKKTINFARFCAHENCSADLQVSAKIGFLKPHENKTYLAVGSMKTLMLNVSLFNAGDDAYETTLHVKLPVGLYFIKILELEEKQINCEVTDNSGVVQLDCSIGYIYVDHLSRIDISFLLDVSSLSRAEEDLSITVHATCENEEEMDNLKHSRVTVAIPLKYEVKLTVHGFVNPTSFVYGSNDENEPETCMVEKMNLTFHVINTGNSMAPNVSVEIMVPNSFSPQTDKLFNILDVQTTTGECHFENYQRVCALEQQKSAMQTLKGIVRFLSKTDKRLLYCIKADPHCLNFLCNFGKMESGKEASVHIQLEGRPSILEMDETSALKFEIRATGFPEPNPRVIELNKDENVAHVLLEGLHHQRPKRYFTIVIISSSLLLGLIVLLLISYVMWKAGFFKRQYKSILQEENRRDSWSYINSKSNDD
RPL19A TOR yeast = alters RPL19A-GFP fluorescence in TOR pathway yeast screen; S. cerevisiae RPL19A-GFP strain, flow cytometry, 3 h; hits give low values; percent response vs DMSO, % at 10 µM; 330,000 tested, 0.3% active;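 active = percent response vs DMSO below 50%; inconclusive = fewer than 70 events counted for the yeast strain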;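 also: median channel GFP fluorescence of the barcoded RPL19A-GFP strain; lower means less RPL19A-GFP as with rapamycin TOR inhibition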
AGP1 TOR yeast = yeast TOR pathway AGP1-GFP modulation; S. cerevisiae AGP1-GFP multiplex flow cytometry, 3 h; GFP as percent of DMSO wells; GFP response vs DMSO, % at 10 µM; 320,000 tested, 0.02% active; AID 2066;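 active = GFP response relative to DMSO above a set limit, near screen average plus 3 SD, cut at about 150% in these data; inconclusive = fewer than 70 cells counted for the yeast strain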;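 also: median GFP channel fluorescence of the gated AGP1 strain per well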
Numbers stand for hits; i = inactive; ? = inconclusive; nt = no result shown; ! = repeats disagree; [ ] = another dose, or the depositor's remark. Most compounds without a hit are left out; they make up all but 1.1% or so of the library.

SMILES	LAP4-GFP MLPCN	CIT2 TOR yeast	MEP2 TOR yeast	VLA-4 inh	RPL19A TOR yeast	AGP1 TOR yeast
CCCCC[C@H]1CN(CCCC)C(=O)[C@@H]1CC(=O)NCc1ccc(OC)cc1	i	i	i	i	i	i
CCCCOc1ccc(C(=O)NC(=S)Nc2ccc(CN3CCOCC3)cc2)cc1	i	i	i	i	i	i
COc1ccc(NC(=O)C2CCN(S(C)(=O)=O)CC2)c(OC)c1	i	i	i	i	i	i
COc1ccc(-c2ccc(SCC(=O)N3c4ccccc4CC3C)nn2)cc1OC (stereo not drawn)	163	i	183	i	i	i
CC(=O)NCC1=C(NC(C)=O)C2CC1C(C)(C)C2C (stereo not drawn)	i	?	599.9[may fluoresce violet]	i	26.9[may fluoresce violet]	?
Clc1ccc(Nc2ncnc3ccc(Br)cc23)cc1	165.6	i	i	i	i	i
O=c1n(Cc2ccc(F)cc2)nc2n1-c1ccccc1SC2	i	?	198.6[may fluoresce violet]	i	41.6[may fluoresce violet]	?
CN(C)CCNC(=O)Nc1ccc(Cl)c(Cl)c1	i	i	i	i	i	i
CSCC[C@H](NC(=O)N1C[C@H]2C[C@@H](C1)c1cccc(=O)n1C2)C(=O)Nc1ccc(NC(C)=O)cc1	i	i	i	i	i	i
Cc1cc(-c2ccccc2C(=O)O)on1	i	i	i	i	i	i
Cc1ccc(-c2cc(C(=O)NCC3CCCO3)c3ccccc3n2)cc1C (stereo not drawn)	i	?	258.9[may fluoresce violet]	i	43.3[may fluoresce violet]	i
CCC(NC(=O)c1ccc2nc(Cc3ccc(OC)cc3)oc2c1)c1ccncc1 (stereo not drawn)	i	i	i	i	i	i
COCCNC(=O)/C(C#N)=C/C(C)=C/c1ccccc1	i	i	i	i	i	i
O=C1C(=O)N(Cc2ccccc2)C(c2cccc(O)c2)/C1=C(\O)c1ccc2c(c1)OCCO2 (stereo not drawn)	i	i	i	i	46	i
CCS(=O)(=O)N1CCN(S(=O)(=O)c2ccc3c(c2)OCCO3)CC1	i	?	?	i	40[may fluoresce violet]	?
Fc1ccc(CN2CC[C@H]3C=CCc4cccc(c43)C2)cc1	i	i	i	i	i	i
Cc1ccc(-c2nn(-c3ccccc3)cc2CO)cc1	i	?	220.7[may fluoresce violet]	i	i	i
CN1CCc2c(sc3c2C(=O)NC(c2ccccc2)N3)C1 (stereo not drawn)	i	i	i	i	i	i
COc1cc(CCCN2CCNC[C@H]2Cc2cccc3ccccc23)cc(OC)c1OC	i	i	i	i	i	i
COc1ccc(OCC(=O)Nc2ccccc2O)cc1	i	i	i	i	i	i
O=C(CNCc1ccccn1)Nc1ccc([N+](=O)[O-])cc1C(=O)Nc1ccccc1F	i	i	i	i	i	i
Cc1noc2ncnc(Sc3ccc(Cl)cc3)c12	166	i	i	i	i	i
CCN(CC)c1ccc2c(c1)oc(=O)c1c(Cl)cc(=O)oc12	i	?	i	i	16[may fluoresce violet]	?
c1ccc(-c2n[nH]c(-c3ccccn3)n2)cc1	i	i	i	i	i	i
Cc1ccc(S(=O)(=O)N2CCc3ccccc3C2CC(=O)O)cc1 (stereo not drawn)	i	?	?	i	23.3[may fluoresce violet]	?
SMILES	LAP4-GFP MLPCN	CIT2 TOR yeast	MEP2 TOR yeast	VLA-4 inh	RPL19A TOR yeast	AGP1 TOR yeast
O=C(CCCNC(=O)c1ccc(Cl)cc1)Nc1ccccc1F	i	i	i	i	i	i
COc1ccc(NC(=O)CCS(=O)(=O)c2ccc3c(c2)CCN3C(C)=O)cc1	i	?	i	i	18.9[may fluoresce violet]	?
Cc1ccc(-n2nnnc2C(Cl)(Cl)c2nnnn2-c2ccc(C)cc2)cc1	167.9	i	i	i	i	i
CC1(c2ccc(OC(F)F)cc2)NC(=O)N(CC(=O)N2c3ccccc3NC(=O)C2(C)C)C1=O (stereo not drawn)	i	i	i	i	i	i
Cn1c(C(=O)N2CCOCC2)cc2c(=O)n3ccccc3nc21	i	?	i	i	i	?
Cc1ccccc1Nc1nc(N)nc(CSc2ccc(F)cc2)n1	i	i	i	i	i	i
O=C(O)COc1ccc2oc3c(c2c1)CCCC3	i	i	i	i	i	i
Cc1cccc(C)c1NC(=O)CSc1nc(C)c(CC(=O)c2ccc(Br)cc2)c(C)c1C#N	i	?	228.0[may fluoresce violet]	i	i	i
COc1ccc(NC(=O)C2CCN(S(=O)(=O)c3ccc(OC)c(OC)c3)CC2)c(OC)c1	i	i	179.1	i	i	i
O=C(Nc1nc(-c2ccccn2)cs1)c1ccc(Br)s1	197[may fluoresce violet]	?	i	i	i	i
Cc1c(C)c2ccc(OCC(=O)N(C)C)c(C)c2oc1=O	i	?	482[may fluoresce violet]	i	49[may fluoresce violet]	?
COc1cc2c(cc1OC)C(c1ccsc1)CC(=O)N2 (stereo not drawn)	i	i	i	i	i	i
CC(C)c1nnc(NC(=O)CCC(=O)N2CCN(c3ccccc3F)CC2)s1	i	i	i	i	i	i
Cn1c(=O)c(C(=O)NCCc2ccc(Cl)cc2)c(O)c2ccccc21	i	?	201.6[may fluoresce violet]	i	i	i
Cc1ccccc1NC(=O)CCCNC(=O)c1ccc(Cl)cc1	?	?	?	i	26.6[may fluoresce violet]	?
CCCOc1c(Br)cc(C(=O)OCC(=O)NC(=O)c2cccn2C)cc1OC	i	i	i	i	i	i
CCOc1ccc(CN2CCN(CCCc3ccccc3)CC2CCO)cc1 (stereo not drawn)	i	i	i	i	i	i
CCN(CC)S(=O)(=O)c1ccc(C(=O)NCC2CCCCC2)cc1	i	?	194[may fluoresce violet]	i	30[may fluoresce violet]	?
N=c1c(C(=O)NCc2ccc(F)cc2)cc2c(=O)n3ccccc3nc2n1CCCN1CCOCC1	i	?	235.1[may fluoresce violet]	i	17.5	i
Cc1ccc(-c2cc(C(=O)Nc3ccccn3)c3ccccc3n2)o1	i	?	i	i	16.7[may fluoresce violet]	?
Cc1ccccc1OCC(=O)NCCN1CCCC1	?	?	?	i	14[may fluoresce violet]	?
Cc1ccc(OCC(=O)Nc2ccc(S(=O)(=O)N3CCN(C)CC3)cc2)cc1	i	i	i	i	i	i
O=C(Nc1ccc(COc2ccccc2)cc1)Nc1cccc(C(=O)O)c1	i	?	800[may fluoresce violet]	i	30[may fluoresce violet]	?
COc1ccc(C)cc1S(=O)(=O)N(C)CC(=O)N1CCCC1	i	i	i	i	i	i
COc1ccc(C2N(c3ccc(Cl)cc3)N=C(C(C)=O)N(C)N2C(C)=O)cc1 (stereo not drawn)	i	i	240.3	i	i	i
Cc1cc(C)c(S(=O)(=O)c2cccc(C)c2C)c(=O)[nH]1	i	?	387.1[may fluoresce violet]	i	i	i
CN1CCc2c(sc3c2C(=O)NC(c2ccc4c(c2)OCO4)N3)C1 (stereo not drawn)	i	i	202	i	i	i
Cn1c(=NC(=O)C(C)(C)C)sc2cccc(F)c21	i	?	210.4[may fluoresce violet]	i	i	i
CCC(c1nnnn1CCc1ccccc1)N(Cc1ccco1)Cc1cc2cccc(C)c2[nH]c1=O (stereo not drawn)	i	i	i	i	i	i
